Assay results reported in PubChem BioAssay AID589 (National Center for Advancing Translational Sciences (NCATS), 2007).
Hit rate of the full screen: of about 59,000 compounds, about 6,200 (11%) were called active. Inconclusive results (about 9%) are left out. The sample holds actives, similar compounds and a random draw of the others, so the mix is not that of the screen. No stated cut-off is given here; in the data, active means max dye-equivalent concentration above about 10 nM; inconclusive means mostly about 1.1 nM to 9.6 nM; inactive means weaker than that.

Test: qHTS Assay for Spectroscopic Profiling in 4-MU Spectral Region
Settings: compound autofluorescence, 340/450 nm, 4-MU equivalents; active compounds read high
In short: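 Compounds in 100 mM Tris, pH 8.0, sat 15 min at room temperature before fluorescence was read at 340 nm excitation/450 nm emission; a per-plate six-point 4-MU standard curve converted signals to dye-equivalent concentration at each compound concentration.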

Structure (SMILES)	max dye-equivalent concentration
Cn1c(/C(C#N)=C2/CCCCCN2)nc2ccccc21	22 nM (active)
COC(=O)c1ccc(C2NC(=O)NC(C)=C2C(=O)N(C)C)cc1 (configuration not stated)	inactive
Cc1ccc(-n2nc(-c3ccco3)cc2C(=O)NCc2cccnc2)cc1	inactive
COc1ccc(C(=O)N2CCC3(CCCN(C(c4ccccc4)c4ccccc4)C3)CC2)cc1	inactive
COc1ccc(CNC2CCCCC2)cc1	inactive
COc1ccc2[nH]cc(CCNc3cc(-c4ccccc4CN(C)C)ncn3)c2c1	inactive
N#Cc1cccc(NC(=O)CCC2CCCC2)c1	inactive
COc1cccc(OCC(=O)Nc2ccccc2C(N)=O)c1	inactive
CCOC(=O)c1oc2ccccc2c1NC(=O)c1cccs1	18 nM (active)
CCOC(=O)N1CCN(C(=O)Cc2ccc(-n3c(=S)[nH]c4ccccc4c3=O)cc2)CC1	inactive
CC(Sc1nncn1C)C(=O)Nc1ccccc1-c1ccccc1 (configuration not stated)	inactive
Cc1nc2cnc(Nc3ccccc3)nc2n(C[C@H]2CCCO2)c1=O	inactive
Cc1ccc2nc(NCCCNC(=O)c3cnccn3)c(C#N)cc2c1	160 nM (active)
COc1ccc(CCn2c(NCCCN3CCOCC3)nc3c2c(=O)[nH]c(=O)n3C)cc1	inactive
CC1(CCC(=O)OC2CCCCC2)OCCO1	inactive
Cc1cc2nc(-c3ccc(NC(=O)c4cccnc4)cc3)oc2cc1C	15 nM (active)
CCOC(=O)C1CCN(C(=O)C2CCN(S(=O)(=O)N3CCCC3)CC2)CC1	inactive
O=C(O)[C@H](CCc1ccccn1)c1ccccc1	inactive
CCc1ccccc1NC1c2ccccc2C(=O)N1c1cccnc1 (configuration not stated)	inactive
Cn1nnc2cc(C(=O)NCCC3=CCCCC3)ccc21	inactive
CCOC(=O)N1CCN(C(=O)c2ccc(S(=O)(=O)c3ccc(C)cc3)c(NC(C)=O)c2)CC1	inactive
O=C(COc1ccc2oc3c(c2c1)CCCC3)Nc1ccccn1	inactive
COc1cc2cc(CN(CCN3CCCC3)C(=O)Nc3ccccc3Cl)c(=O)[nH]c2cc1OC	250 nM (active)
CCOC(=O)CN(C(=O)CN1CCOCC1)c1ccc(Br)cc1	inactive

Structure (SMILES)	max dye-equivalent concentration
CCOc1ccc(NC(=O)Nc2ccc(N(C)C(C)=O)cc2)cc1	inactive
c1ccc(CCn2nnnc2CN2CCN(C3CCCC3)CC2)cc1	inactive
CCN1C(=O)/C(=C2\SC(N3CCCCC3)=NC2=O)c2ccccc21	18 nM (active)
CCOC(=O)N1CCC(C(N)=O)CC1	inactive
O=C(CCn1c(=S)[nH]c2ccccc2c1=O)NCCCN1CCCC1=O	inactive
O=C(Nc1cccc(Cl)c1)OCc1ccccn1	inactive
C=CCNC(=O)CCCC(=O)NCC=C	inactive
O=S(=O)(NCc1ccc2c(c1)OCO2)c1cccc2nsnc12	inactive
Clc1cccc(-c2nc3nc4ccccc4nc3n2Cc2ccco2)c1	110 nM (active)
NC(=O)C1CCN(C(=O)c2ccc(C(F)(F)F)cc2)CC1	inactive
O=C(CSc1nnc(-c2ccccc2)o1)N1CCOCC1	inactive
CCOC(=O)c1c(NC(=O)c2cccs2)sc(C)c1C	190 nM (active)
FC(F)Oc1ccccc1C1CC(c2ccc(Br)s2)Nc2ncnn21 (configuration not stated)	inactive
CCOc1ccccc1Oc1cn[nH]c1-c1ccc(OC)cc1O	inactive
O=C(O)c1ccc(NC(=O)C2CCCCC2)cc1	inactive
CCCc1nc(-c2ccccc2O)n(-c2ccccc2)n1	inactive
COc1ccccc1CNC(=O)CCn1c(=O)sc2ccccc21	inactive
COc1ccc(C)cc1NC(=O)c1[nH]c(C)c(C(C)=O)c1C	inactive
COc1cc([C@H]2c3cc4c(cc3[C@@H](O[C@@H]3O[C@H]5CO[C@@H](C)O[C@]5(O)C[C@H]3O)[C@@H]3COC(=O)[C@H]23)OCO4)cc(OC)c1O	inactive
O=C(CN1CCOCC1)N1CCCc2c1c(=O)oc1ccc(OCc3ccccc3)cc21	45 nM (active)
COc1ccc(OC)c(C2N(c3ccccn3)C(=O)C3CCCN32)c1 (configuration not stated)	inactive
Cn1c2ccccc2c2c(C(=O)N3CCN(c4ccc(F)cc4)CC3)cn(C3CCCC3)c(=O)c21	16 nM (active)
O=C(c1cc(-c2cccs2)on1)N1CCCCC1	inactive
Clc1ccc(Cc2nn3c(-c4ccncc4)nnc3s2)cc1	inactive

Structure (SMILES)	max dye-equivalent concentration
O/N=C(\c1ccc2c(c1)OCCO2)C1CCCCC1	inactive
CCOC(=O)C1CCN(Cc2coc3ccc(Cl)cc3c2=O)CC1	inactive
CCOc1cccc(NC(=O)C2CCCN(S(=O)(=O)c3ccc(OC)cc3)C2)c1 (configuration not stated)	inactive
O=C(O)CCCc1ccccc1	inactive
COc1c(C)cccc1C(=O)Nc1cc(Cl)ccc1N1CCOCC1	inactive
COC(=O)C1=C(N)Oc2cc(C)oc(=O)c2C1c1cccnc1 (configuration not stated)	inactive
Cc1nn(-c2ccccc2)c2[nH]c(C(F)(F)F)cc(=O)c12	inactive
CC(=O)c1sc2nc(SCC(=O)N3CCCCC3)[nH]c(=O)c2c1C	inactive
CS(=O)(=O)N(Cc1nc2sc3c(c2c(=O)[nH]1)CCCC3)C1CCCCC1	34 nM (active)
CN(C(=O)COc1ccccc1)c1nnc(-c2ccncc2)s1	inactive
CC(=O)Oc1ccc2c(C)c(CC(C)O)c(=O)oc2c1 (configuration not stated)	15000 nM (active)
COC(=O)C1=C(C)OC(N)=C(C#N)C1c1cc(OC)ccc1OC (configuration not stated)	inactive
CS(=O)(=O)N(CC(=O)N1CCN(Cc2ccc3c(c2)OCO3)CC1)c1ccc2c(c1)OCO2	inactive
CC1(C)NC(=O)N(CCOc2cccc(Oc3ccccc3)c2)C1=O	inactive
CN(C(=O)c1ccccn1)c1nnc(-c2ccccn2)s1	inactive
O=C(NCCCN1CCN(c2ccccc2F)CC1)C1CCC(=O)N1C1CCCCC1 (configuration not stated)	inactive
COC(=O)CCNc1ccc2c(c1)OCCO2	inactive
CC1(C)CCCC2=C1CC1C(=O)N(c3ccccc3)C(=O)C1C2 (configuration not stated)	inactive
CC(C)CC(=O)N=C1SC2CS(=O)(=O)CC2N1CCc1ccccc1 (configuration not stated)	inactive
CCOc1ccc2[nH]c(=O)c(CN(Cc3nnnn3Cc3ccccc3)CC3CCCO3)cc2c1 (configuration not stated)	120 nM (active)
Cc1ccc(OCC(=O)Nc2ccc(-c3nc4ncccc4o3)cc2)cc1	25 nM (active)
COc1ccccc1N1CCN(C(=O)CSc2nnc(-c3ccoc3C)o2)CC1	inactive
CN1CCN(C(=O)c2ccc(NS(=O)(=O)c3ccccc3)cc2)CC1	inactive
CCc1c(C)nc2ncnn2c1N1CCC(C(=O)NCc2ccc3c(c2)OCO3)CC1	inactive
